# According to paper PMC5540273 (PLoS ONE, 2017):
# Where two headings read alike, the source gives them in different places.
# Columns and labels:
# Details in all cases: n = 1
# DRAK1 = tested on: T1, DRAK1
# T1 construct: gene STK17A
# DRAK2 = tested on: T2, DRAK2
# T2 construct: gene STK17B
# DYRK1A = tested on: DYRK1A
# DYRK1B = tested on: DYRK1B
# DYRK2 = tested on: DYRK2
# EGFR = tested on: EGFR
# EIF2AK1 = tested on: EIF2AK1
# EPHA1 = tested on: EPHA1
# EPHA2 = tested on: EPHA2
# EPHA3 = tested on: EPHA3
# EPHA4 = tested on: EPHA4
# EPHA5 = tested on: EPHA5
# EPHA6 = tested on: EPHA6
# EPHA7 = tested on: EPHA7
# EPHA8 = tested on: EPHA8
# EPHB1 = tested on: EPHB1
# EPHB2 = tested on: EPHB2
# EPHB3 = tested on: EPHB3
# EPHB4 = tested on: EPHB4
# EPHB6 = tested on: EPHB6
# [1] = concentration: 1 μM, replicates: in singlicate
# 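Note: KINOMEscan kinase panel screen.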
structure (smiles),measurement,setting,value
Cn1ccc2ncnc(Oc3ccc(Nc4nc5ccccc5[nH]4)cc3)c21,%Inh,DRAK1; [1],0%
same,%Inh,DRAK2; [1],2%
same,%Inh,DYRK1A; [1],0%
same,%Inh,DYRK1B; [1],5%
same,%Inh,DYRK2; [1],0%
same,%Inh,EGFR; [1],0%
same,%Inh,EIF2AK1; [1],0%
same,%Inh,EPHA1; [1],0%
same,%Inh,EPHA2; [1],0%
same,%Inh,EPHA3; [1],2%
same,%Inh,EPHA4; [1],12%
same,%Inh,EPHA5; [1],0%
same,%Inh,EPHA6; [1],4%
same,%Inh,EPHA7; [1],0%
same,%Inh,EPHA8; [1],0%
same,%Inh,EPHB1; [1],0%
same,%Inh,EPHB2; [1],0%
same,%Inh,EPHB3; [1],0%
same,%Inh,EPHB4; [1],1%
same,%Inh,EPHB6; [1],0%
Cc1ccc(NC(=O)Nc2cccc(C(F)(F)F)c2)cc1 [GSK955403],%Inh,DRAK1; 1 µM,15%
same,%Inh,DRAK2; 1 µM,0%
same,%Inh,DYRK1A; 1 µM,0%
same,%Inh,DYRK1B; 1 µM,0%
same,%Inh,DYRK2; 1 µM,0%
same,%Inh,EGFR; 1 µM,0%
same,%Inh,EIF2AK1; 1 µM,0%
same,%Inh,EPHA1; 1 µM,17%
same,%Inh,EPHA2; 1 µM,0%
same,%Inh,EPHA3; 1 µM,0%
same,%Inh,EPHA4; 1 µM,6%
same,%Inh,EPHA5; 1 µM,0%
same,%Inh,EPHA6; 1 µM,0%
same,%Inh,EPHA7; 1 µM,2%
same,%Inh,EPHA8; 1 µM,3%
same,%Inh,EPHB1; 1 µM,5%
same,%Inh,EPHB2; 1 µM,3%
same,%Inh,EPHB3; 1 µM,0%
same,%Inh,EPHB4; 1 µM,0%
same,%Inh,EPHB6; 1 µM,21%
COc1ccccc1-c1ccc2c(NC(=O)C3CC3)n[nH]c2n1 [SB-711239],%Inh,DRAK1; [1],5%
same,%Inh,DRAK2; [1],0%
same,%Inh,DYRK1A; [1],12%
same,%Inh,DYRK1B; [1],16%
same,%Inh,DYRK2; [1],2%
same,%Inh,EGFR; [1],2%
same,%Inh,EIF2AK1; [1],0%
same,%Inh,EPHA1; [1],0%
same,%Inh,EPHA2; [1],18%
same,%Inh,EPHA3; [1],0%
same,%Inh,EPHA4; [1],13%
same,%Inh,EPHA5; [1],0%
same,%Inh,EPHA6; [1],9%
same,%Inh,EPHA7; [1],4%
same,%Inh,EPHA8; [1],9%
same,%Inh,EPHB1; [1],0%
same,%Inh,EPHB2; [1],11%
same,%Inh,EPHB3; [1],15%
same,%Inh,EPHB4; [1],14%
same,%Inh,EPHB6; [1],6%
CS(=O)(=O)c1ccc(-c2c(-c3ncn[nH]3)sc(N3CCOCC3)c2C#N)cc1,%Inh,DRAK1; [1],8%
same,%Inh,DRAK2; [1],0%
same,%Inh,DYRK1A; [1],1%
same,%Inh,DYRK1B; [1],0%
same,%Inh,DYRK2; [1],14%
same,%Inh,EGFR; [1],12%
same,%Inh,EIF2AK1; [1],21%
same,%Inh,EPHA1; [1],24%
same,%Inh,EPHA2; [1],19%
same,%Inh,EPHA3; [1],0%
same,%Inh,EPHA4; [1],27%
same,%Inh,EPHA5; [1],27%
same,%Inh,EPHA6; [1],32%
same,%Inh,EPHA7; [1],0%
same,%Inh,EPHA8; [1],0%
same,%Inh,EPHB1; [1],6%
same,%Inh,EPHB2; [1],0%
same,%Inh,EPHB3; [1],36%
same,%Inh,EPHB4; [1],42%
same,%Inh,EPHB6; [1],17%
Cc1cccc(-c2nc(Nc3ccc4[nH]ncc4c3)c3ccccc3n2)n1 [GW857175],%Inh,DRAK1; [1],13%
same,%Inh,DRAK2; [1],10%
same,%Inh,DYRK1A; [1],24%
same,%Inh,DYRK1B; [1],11%
same,%Inh,DYRK2; [1],40%
same,%Inh,EGFR; [1],0%
same,%Inh,EIF2AK1; [1],5%
same,%Inh,EPHA1; [1],12%
same,%Inh,EPHA2; [1],1%
same,%Inh,EPHA3; [1],0%
same,%Inh,EPHA4; [1],0%
same,%Inh,EPHA5; [1],0%
same,%Inh,EPHA6; [1],0%
same,%Inh,EPHA7; [1],0%
same,%Inh,EPHA8; [1],0%
same,%Inh,EPHB1; [1],11%
same,%Inh,EPHB2; [1],0%
same,%Inh,EPHB3; [1],0%
same,%Inh,EPHB4; [1],0%
same,%Inh,EPHB6; [1],43%
Cc1cccc(-c2nc(C)cc(Nc3ccncc3)n2)n1 [GSK257997],%Inh,DRAK1; [1],12%
same,%Inh,DRAK2; [1],0%
same,%Inh,DYRK1A; [1],6%
same,%Inh,DYRK1B; [1],13%
same,%Inh,DYRK2; [1],14%
same,%Inh,EGFR; [1],30%
same,%Inh,EIF2AK1; [1],0%
same,%Inh,EPHA1; [1],0%
same,%Inh,EPHA2; [1],9%
same,%Inh,EPHA3; [1],0%
same,%Inh,EPHA4; [1],2%
same,%Inh,EPHA5; [1],0%
same,%Inh,EPHA6; [1],2%
same,%Inh,EPHA7; [1],7%
same,%Inh,EPHA8; [1],8%
same,%Inh,EPHB1; [1],23%
same,%Inh,EPHB2; [1],0%
same,%Inh,EPHB3; [1],5%
same,%Inh,EPHB4; [1],5%
same,%Inh,EPHB6; [1],0%
Cc1ccc(-c2cc(-c3c[nH]nc3-c3ccccn3)ccn2)cc1 [GW684088],%Inh,DRAK1; [1],12%
same,%Inh,DRAK2; [1],0%
same,%Inh,DYRK1A; [1],11%
same,%Inh,DYRK1B; [1],6%
same,%Inh,DYRK2; [1],0%
same,%Inh,EGFR; [1],6%
same,%Inh,EIF2AK1; [1],0%
same,%Inh,EPHA1; [1],0%
same,%Inh,EPHA2; [1],0%
same,%Inh,EPHA3; [1],49%
same,%Inh,EPHA4; [1],7%
same,%Inh,EPHA5; [1],0%
same,%Inh,EPHA6; [1],8%
same,%Inh,EPHA7; [1],10%
same,%Inh,EPHA8; [1],15%
same,%Inh,EPHB1; [1],9%
same,%Inh,EPHB2; [1],0%
same,%Inh,EPHB3; [1],9%
same,%Inh,EPHB4; [1],20%
same,%Inh,EPHB6; [1],7%
COc1ccccc1CNC(=O)c1cc(C(=O)c2ccccc2C)c[nH]1 [GSK364507],%Inh,DRAK1; [1],1%
same,%Inh,DRAK2; [1],12%
same,%Inh,DYRK1A; [1],17%
same,%Inh,DYRK1B; [1],19%
same,%Inh,DYRK2; [1],0%
same,%Inh,EGFR; [1],36%
same,%Inh,EIF2AK1; [1],0%
same,%Inh,EPHA1; [1],25%
same,%Inh,EPHA2; [1],13%
same,%Inh,EPHA3; [1],0%
same,%Inh,EPHA4; [1],5%
same,%Inh,EPHA5; [1],0%
same,%Inh,EPHA6; [1],0%
same,%Inh,EPHA7; [1],8%
same,%Inh,EPHA8; [1],19%
same,%Inh,EPHB1; [1],25%
same,%Inh,EPHB2; [1],0%
same,%Inh,EPHB3; [1],6%
same,%Inh,EPHB4; [1],20%
same,%Inh,EPHB6; [1],11%
Cc1ccc(NC(=O)Nc2cccc(Cl)c2)cc1-c1ccc(C(=O)Nc2ccncc2)cc1 [GSK1398468],%Inh,DRAK1; [1],0%
same,%Inh,DRAK2; [1],0%
same,%Inh,DYRK1A; [1],1%
same,%Inh,DYRK1B; [1],21%
same,%Inh,DYRK2; [1],0%
same,%Inh,EGFR; [1],24%
same,%Inh,EIF2AK1; [1],0%
same,%Inh,EPHA1; [1],6%
same,%Inh,EPHA2; [1],3%
same,%Inh,EPHA3; [1],0%
same,%Inh,EPHA4; [1],18%
same,%Inh,EPHA5; [1],0%
same,%Inh,EPHA6; [1],11%
same,%Inh,EPHA7; [1],3%
same,%Inh,EPHA8; [1],38%
same,%Inh,EPHB1; [1],26%
same,%Inh,EPHB2; [1],15%
same,%Inh,EPHB3; [1],4%
same,%Inh,EPHB4; [1],19%
same,%Inh,EPHB6; [1],0%
Cc1ccccc1-n1cnc2c(N)ncnc21 [SKF-97510],%Inh,DRAK1; [1],0%
same,%Inh,DRAK2; [1],47%
same,%Inh,DYRK1A; [1],0%
same,%Inh,DYRK1B; [1],0%
same,%Inh,DYRK2; [1],0%
same,%Inh,EGFR; [1],0%
same,%Inh,EIF2AK1; [1],0%
same,%Inh,EPHA1; [1],0%
same,%Inh,EPHA2; [1],0%
same,%Inh,EPHA3; [1],0%
same,%Inh,EPHA4; [1],4%
same,%Inh,EPHA5; [1],0%
same,%Inh,EPHA6; [1],0%
same,%Inh,EPHA7; [1],0%
same,%Inh,EPHA8; [1],0%
same,%Inh,EPHB1; [1],1%
same,%Inh,EPHB2; [1],0%
same,%Inh,EPHB3; [1],0%
same,%Inh,EPHB4; [1],0%
same,%Inh,EPHB6; [1],7%
